Test results from PubChem BioAssay (Tox21).
Inconclusive results are not listed. Calls of active or inactive are those of the source. Unless noted, calls follow the shape of the full dose curve.

What was measured:
[1] = qHTS assay to identify small molecule agonists of the vitamin D receptor (VDR) signaling pathway - cell viability counter screen (AID 743224; active = well fitted curve in the direction sought with a large enough effect in the repeat runs; an effect the other way counts as inactive or inconclusive; also: series mostly up to about 63 µM; % is scaled to controls: 0 for no effect and ±100 for the full control effect; nearly all actives have a fitted effect of over 50% in size)
Procedure, shortened: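 Cells: VDR-bla, 2,000/well, settled 4 h. Treatment: compounds in DMSO, 16 h, 37C/5% CO2. Readout: CellTiter-Glo luminescence after 30 min RT.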

[2] = qHTS assay to identify small molecule antagonists of the vitamin D receptor (VDR) signaling pathway - cell viability counter screen (AID 743225; active = well fitted curve in the direction sought with a large enough effect in the repeat runs; an effect the other way counts as inactive or inconclusive; also: % is scaled to controls: 0 for no effect and ±100 for the full control effect; nearly all actives have a fitted effect of over 50% in size)
Procedure, shortened: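 Read-out: CellTiter-Glo luminescence measured 30 min after reagent addition at room temperature. Cells were VDR-bla HEK 293T exposed 16 h at 37C, 5% CO2, to compound with 3 nM final calcitriol agonist.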

[3] = qHTS assay to identify small molecule agonists of the NFkB signaling pathway - cell viability counter screen (AID 1159515); also: series mostly up to about 61 µM; % is scaled to controls: 0 for no effect and ±100 for the full control effect; nearly all actives have a fitted effect of over 55% in size
Procedure, shortened: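 Cells are seeded (2,000 NFkB-bla ME-180 per well), rested overnight, and dosed with DMSO-dissolved compounds for 5 hr at 37 C. Viability is then read by CellTiter-Glo luminescence after 30 min at room temperature.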

[4] = qHTS assay to identify small molecule agonists of the endoplasmic reticulum stress response signaling pathway (AID 1159516; active = well fitted activation curve with a large enough effect in the signal ratio in the repeat runs, not every such curve was filed as active; the % refers to the signal ratio; also: % is scaled to controls: 0 for no effect and ±100 for the full control effect)
Procedure, shortened: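 Cells are seeded at 1,500 per well and incubated overnight. Compounds in DMSO are added for 5 hr at 37 C, then beta-lactamase FRET substrate for 2 hr at room temperature, and fluorescence at 460 and 530 nm is measured.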

[5] = qHTS assay to identify small molecule agonists of the endoplasmic reticulum stress response signaling pathway - cell viability counter screen (AID 1159517);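 also: HeLa cells carrying an ER stress response element beta-lactamase reporter; series mostly up to about 61 µM; % is scaled to controls: 0 for no effect and ±100 for the full control effect; nearly all actives have a fitted effect of over 50% in size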
Procedure, shortened: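 Steps: seed 1,500 ESRE-bla HeLa cells per well; incubate overnight at 37 C, 5% CO2; add compounds in DMSO for 5 hr; run FRET substrate 2 hr RT; add CellTiter-Glo, wait 30 min, read luminescence.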

[6] = qHTS assay to identify small molecule antagonists of the retinoid-related orphan receptor gamma (ROR-gamma) signaling pathway - cell viability counter screen (AID 1159520; active = well fitted curve in the direction sought with a large enough effect in the repeat runs; an effect the other way counts as inactive or inconclusive; also: % is scaled to controls: 0 for no effect and ±100 for the full control effect; nearly all actives have a fitted effect of over 50% in size)
Procedure, shortened: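 Tet-on ROR gamma CHO cells were given compounds for 2 hr, then doxycycline hyclate at 1 uM final, and incubated 16 hr at 37 C. Viability was measured as ATP content by CellTiter-Glo luminescence.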

[7] = biological target: Nuclear receptor ROR-gamma (Homo sapiens) (UniProt P51449); test: qHTS assay to identify small molecule antagonists of the retinoid-related orphan receptor gamma (ROR-gamma) signaling pathway (AID 1159521; active = well fitted curve in the direction sought with a large enough effect in the repeat runs; an effect the other way counts as inactive or inconclusive)
Procedure, shortened: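 CHO Tet-on RORγ, RORE-luc reporter. Cpd 2 h pre-incubation, then dox hyclate 1 uM final, 16 h, 37 C/5% CO2. ONE-Glo luminescence; decrease = antagonist.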

[8] = qHTS assay to identify small molecule agonists of the AP-1 signaling pathway - cell viability counter screen (AID 1159525); also: nearly all actives have a fitted effect of over 55% in size
Procedure, shortened: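 Same-well cytotoxicity counter screen of the Tox21 10K library in ME-180 cells. The readout is ATP-dependent luminescence after 5 h compound treatment. Data are normalised to DMSO and tetra n-octyl ammonium bromide controls.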

[9] = qHTS assay to identify small molecule agonists of the AP-1 signaling pathway (AID 1159526); also: % is scaled to controls: 0 for no effect and ±100 for the full control effect
[10] = biological target: Retinoic acid receptor RXR-alpha (Homo sapiens) (UniProt P19793); test: qHTS assay to identify small molecule agonists of the RXR signaling pathway (AID 1159527); also: % is scaled to controls: 0 for no effect and ±100 for the full control effect; nearly all actives have a fitted effect of over 35% in size
Sequence of Retinoic acid receptor RXR-alpha (Homo sapiens) (P19793 whole entry, looked up): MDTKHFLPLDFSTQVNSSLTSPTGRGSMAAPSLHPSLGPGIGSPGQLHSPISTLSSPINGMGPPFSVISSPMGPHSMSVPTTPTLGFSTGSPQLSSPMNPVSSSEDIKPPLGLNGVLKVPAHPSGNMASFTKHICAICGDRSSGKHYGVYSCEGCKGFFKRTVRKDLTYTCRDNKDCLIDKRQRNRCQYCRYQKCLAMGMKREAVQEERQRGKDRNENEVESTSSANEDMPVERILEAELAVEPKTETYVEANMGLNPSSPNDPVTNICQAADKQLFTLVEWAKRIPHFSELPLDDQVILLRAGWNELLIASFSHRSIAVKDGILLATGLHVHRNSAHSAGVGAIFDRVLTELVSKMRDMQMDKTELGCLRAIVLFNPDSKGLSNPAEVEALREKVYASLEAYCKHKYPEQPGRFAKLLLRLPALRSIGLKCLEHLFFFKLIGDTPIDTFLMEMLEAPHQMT
Procedure, shortened: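 Read-out: beta-lactamase FRET ratio (405 nm excitation, 460 and 530 nm emission) after 2 hr substrate loading at room temperature. Cells were RXR-alpha-UAS-bla HEK 293T treated with compounds for 16 hr in 2% charcoal-stripped FBS medium.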

COC(=O)c1c(C)cc(O)c(C)c1O
inactive: outcome [1] | outcome [2] | outcome [3] | Potency [4] | outcome [5] | outcome [6] | outcome [7] | outcome [8] | Potency [9] | Potency [10]

CC(C)(C)OC(=O)c1ccccc1C(=O)O
inactive: outcome [2] | outcome [3] | Potency [4] | outcome [5] | outcome [6] | outcome [7] | outcome [8] | Potency [9] | Potency [10]

O=CN1CCCCC1
inactive: outcome [2] | outcome [3] | Potency [4] | outcome [5] | outcome [6] | outcome [7] | outcome [8] | Potency [9] | Potency [10]

CCN(CC)CC
inactive: outcome [2] | outcome [3] | Potency [4] | outcome [5] | outcome [6] | outcome [7] | outcome [8] | Potency [9] | Potency [10]

CC(=O)OC/C=C(/C)CCC=C(C)C
inactive: outcome [1] | outcome [2] | outcome [3] | Potency [4] | outcome [5] | outcome [6] | outcome [7] | outcome [8] | Potency [9] | Potency [10]

NC[C@H]1O[C@H](O[C@H]2[C@H](O)[C@@H](O[C@H]3O[C@H](CO)[C@@H](O)[C@H](N)[C@H]3O)[C@H](N)C[C@@H]2N)[C@H](N)[C@@H](O)[C@@H]1O
inactive: outcome [2] | outcome [3] | Potency [4] | outcome [5] | activity, negative = cytotoxicity [6] 0.5% [at 19 µM] | activity change, negative = inhibition [7] -19.4% [at 19 µM] | viability change, negative = cytotoxic [8] 1.49% [at 15.8 µM] | activation [9] 0.424% [at 15.8 µM] | activation [10] 4.18% [at 15.8 µM]

CCCCC(O)/C=C(C)/C=C/C=C/C(=O)N1CCCC1=O (centres undefined)
inactive: outcome [1] | outcome [2] | outcome [3] | Potency [4] | outcome [5] | outcome [6] | outcome [7] | outcome [8] | Potency [9]

CCOCCOCCOC(C)=O
inactive: outcome [1] | outcome [2] | outcome [3] | Potency [4] | outcome [5] | outcome [6] | outcome [7] | outcome [8] | Potency [9]

CCOC(=O)CC(C(C)=O)C(C)=O
inactive: outcome [1] | outcome [2] | outcome [3] | Potency [4] | outcome [5] | outcome [6] | outcome [7] | outcome [8] | Potency [9]

CC(=O)O[C@@H]1CC2C3CCc4cc(OC(=O)c5ccccc5)ccc4C3CCC2(C)[C@H]1OC(C)=O (some centres undefined)
inactive: outcome [2] | outcome [3] | Potency [4] | outcome [5] | outcome [6] | outcome [7] | outcome [8] | Potency [9]

N#Cc1ccccc1C#N
inactive: outcome [1] | outcome [2] | outcome [3] | Potency [4] | outcome [5] | outcome [6] | outcome [7] | outcome [8] | Potency [9]

C[C@]12C=CC(=O)C=C1[C@@H](F)C[C@@H]1[C@@H]2[C@@H](O)C[C@@]2(C)[C@H]1CC[C@]2(O)C(=O)CO
inactive: outcome [1] | outcome [2] | outcome [3] | Potency [4] | outcome [5] | outcome [6] | outcome [7] | outcome [8] | Potency [9]

NS(=O)(=O)c1cc2c(cc1C(F)(F)F)NCNS2(=O)=O
inactive: outcome [1] | outcome [3] | Potency [4] | outcome [5] | outcome [6] | outcome [7] | outcome [8] | Potency [9]

CC(=O)OC1CCC(C(C)(C)C)CC1 (centres undefined)
inactive: outcome [1] | outcome [2] | outcome [3] | Potency [4] | outcome [5] | outcome [6] | outcome [7] | outcome [8] | Potency [9]

CCO/C=C1\N=C(c2ccccc2)OC1=O
inactive: outcome [2] | outcome [3] | Potency [4] | outcome [5] | outcome [6] | outcome [7] | outcome [8] | Potency [9] | Potency [10]

C[Si](C)(C)O[Si](O)(O)O
inactive: outcome [2] | outcome [3] | Potency [4] | outcome [5] | outcome [6] | outcome [7] | outcome [8] | Potency [9]

N#Cc1cc(NC(=O)C(=O)O)c(Cl)c(NC(=O)C(=O)O)c1
inactive: outcome [1] | outcome [2] | outcome [3] | Potency [4] | outcome [5] | outcome [6] | outcome [7] | outcome [8] | Potency [9]

O=C1Nc2ccccc2C1=O
inactive: outcome [2] | outcome [3] | Potency [4] | outcome [5] | outcome [6] | outcome [7] | outcome [8] | Potency [9]

CC(C)(C)C(=O)CCc1ccc(Cl)cc1
inactive: outcome [1] | outcome [2] | outcome [3] | Potency [4] | outcome [5] | outcome [6] | outcome [7] | outcome [8] | Potency [9]

N=C(N)S(=O)O
inactive: outcome [1] | outcome [2] | outcome [3] | Potency [4] | outcome [5] | outcome [6] | outcome [7] | outcome [8] | Potency [9]

CCCCCCCCS(=O)(=O)O
inactive: outcome [1] | outcome [2] | outcome [3] | Potency [4] | outcome [5] | outcome [6] | outcome [7] | outcome [8] | Potency [9]

CC(C)(C)C(=O)CC(=O)C(C)(C)C
inactive: outcome [1] | outcome [3] | Potency [4] | outcome [5] | outcome [6] | outcome [7] | outcome [8] | Potency [9]

CNCCc1ccccn1
inactive: outcome [1] | outcome [2] | outcome [3] | Potency [4] | outcome [5] | outcome [6] | outcome [7] | outcome [8] | Potency [9]

CC(C)OC(=O)C(C(=O)OC(C)C)=C1SC=CS1
inactive: outcome [1] | outcome [2] | outcome [3] | Potency [4] | outcome [5] | outcome [6] | outcome [7] | outcome [8] | Potency [9]

CN(C)CCCN(C)C
inactive: activity change, negative = cytotoxicity [1] 0.624% [at 5.95 µM] | activity, negative = cytotoxic [3] 0.193% [at 6.95 µM] | activation [4] 3.45% [at 6.95 µM] | activity, negative = cytotoxicity [6] 11.1% [at 8.39 µM] | activity change, negative = inhibition [7] -7.64% [at 8.39 µM] | viability change, negative = cytotoxic [8] -0.503% [at 6.97 µM] | activation [9] -5.98% [at 6.97 µM] | activation [10] 4.65% [at 6.98 µM]

CC(CC(=O)Cl)CC(C)(C)C (centres undefined)
inactive: outcome [1] | outcome [2] | outcome [3] | Potency [4] | outcome [5] | outcome [6] | outcome [7] | outcome [8] | Potency [9]

CN1C(CCl)Nc2cc(Cl)c(S(N)(=O)=O)cc2S1(=O)=O (centres undefined)
inactive: outcome [2] | outcome [3] | Potency [4] | outcome [5] | outcome [6] | outcome [7] | outcome [8] | Potency [9] | Potency [10]
